# Laboratory results reported in the supplement of paper PMC6555819.
# Columns and labels:
# Test in all cases: PBM binding z-score (relative to random genomic background probes); higher = stronger binding; sequences stand for … in GC…GCGATTGACAGCGTAGAATGAAGG
# [1] = system: FXR:RXRa (NR concentration 270 nM, RXRa partner concentration 90 nM)
# In short: (§1)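 Custom Agilent 4×180K protein-binding microarrays carried double-stranded probes. Their 34-nt variable regions held direct-repeat seeds, single-nucleotide variants, half-site ablations and random human genomic background sequences. Arrays were incubated 1 h with ligand-free nuclear receptor dimers in PBS pH 7.4, 2% milk, 0.02% Triton X-100, 1 mM DTT, 0.2 mg/mL BSA and 0.4 mg/ml salmon testes DNA. Antibodies against each partner (one per run) detected binding, and scanned fluorescence was regression-normalized. Binding z-scores use random background probes as reference.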
# [2] = system: LXRa:RXRa (NR concentration 270 nM, RXRa partner concentration 90 nM)
# In short: as §1
# [3] = system: LXRa homodimer (NR concentration 270 nM)
# In short: as §1
# [4] = system: LXRb:RXRa (NR concentration 270 nM, RXRa partner concentration 90 nM)
# In short: as §1
# [5] = system: LXRb homodimer (NR concentration 270 nM)
# In short: as §1
# [6] = system: PPARa:RXRa (NR concentration 270 nM, RXRa partner concentration 90 nM)
# In short: as §1
# [7] = system: PPARg:RXRa (NR concentration 180 nM, RXRa partner concentration 90 nM)
# In short: as §1
# [8] = system: PPARg:RXRa 270nM:90nM, anti-RXR (NR concentration 270 nM, RXRa partner concentration 90 nM)
# In short: as §1
# [9] = system: PPARg:RXRa 30nM:10nM, anti-RXR (NR concentration 30 nM, RXRa partner concentration 10 nM)
# In short: as §1
# [10] = system: PPARg:RXRa 90nM:30nM, anti-RXR (NR concentration 90 nM, RXRa partner concentration 30 nM)
# In short: as §1
# [11] = system: PPARg:RXRa DBDmut IVT, anti-RXR (DBD mutation: RXRa K156A/R161A, NR concentration 270 nM, RXRa partner concentration 90 nM)
# In short: as §1
# [12] = system: PPARg:RXRa IVT, anti-PPARg (NR concentration 270 nM, RXRa partner concentration 90 nM)
# In short: as §1
# [13] = system: PPARg DBDmut:RXRa IVT, anti-PPARg (DBD mutation: PPARg1 K132A/R137A, NR concentration 270 nM, RXRa partner concentration 90 nM)
# In short: as §1
# [14] = system: PPARg DBDmut IVT, anti-PPARg (DBD mutation: PPARg1 K132A/R137A, NR concentration 270 nM)
# In short: as §1
# [15] = system: PPARg homodimer (NR concentration 180 nM)
# In short: as §1
# [16] = system: PXR:RXRa (NR concentration 270 nM, RXRa partner concentration 90 nM)
# In short: as §1
# [17] = system: PXR homodimer (NR concentration 270 nM)
# In short: as §1
# [18] = system: RARa:RXR (NR concentration 270 nM, RXRa partner concentration 90 nM)
# In short: as §1
# [19] = system: RARa homodimer (NR concentration 270 nM)
# In short: as §1
# [20] = system: RARb:RXRa (NR concentration 270 nM, RXRa partner concentration 90 nM)
# In short: as §1
Sequence,PBM binding z-score [1],PBM binding z-score [2],PBM binding z-score [3],PBM binding z-score [4],PBM binding z-score [5],PBM binding z-score [6],PBM binding z-score [7],PBM binding z-score [8],PBM binding z-score [9],PBM binding z-score [10],PBM binding z-score [11],PBM binding z-score [12],PBM binding z-score [13],PBM binding z-score [14],PBM binding z-score [15],PBM binding z-score [16],PBM binding z-score [17],PBM binding z-score [18],PBM binding z-score [19],PBM binding z-score [20]
CGAACTAGGTCAGAACAGGACAGTGGAGGATGAT,1.69,0.958,-0.201,0.242,-0.2,2.93,5.08,4.33,1.86,3.73,7.32,7.18,1.32,0.317,0.748,0.65,-0.155,0.722,0.321,2.99
CAAACTAGGTCAAGAAAGGTCAAAGTCGAATGAC,7.13,7.84,7.14,6.98,2.48,6.35,8.96,7.74,5.91,7.85,8.14,8.39,1.43,1.46,4.85,6.73,3.25,7.01,3.23,5.44
CCTGCTAGGTCAATGGTCAGCTGAAGCAGCTCGC,3.06,2.17,-0.221,1.45,-0.203,3.22,4.4,5.35,2.69,4.92,4.48,4.13,0.258,-0.168,1.14,0.872,-0.578,1.71,-0.46,3.85
CCTTACGGGTCACTCCGGGTTATAGCATCGGAGT,5.38,6.79,0.448,4.31,0.169,4.62,3.58,4.18,1.34,3.26,1.96,3.06,0.27,-0.00571,1.92,4.6,-0.199,3.88,0.188,3.37
CTACCAAGGTGGACAAGGTCGTTGATTACTATTC,0.175,0.496,0.259,0.805,-0.653,0.861,0.061,0.155,-0.189,-0.0308,0.0779,0.0174,-1.17,0.143,0.0242,1.28,0.687,1.16,0.219,0.561
TCTTGTAGATCTAAGGTTAAGAAAGCCGAAGCCT,0.97,0.808,0.287,1.16,-0.127,1.98,1.85,3.71,3.41,4.08,1.71,0.863,0.224,-0.213,0.385,0.921,-0.35,1.55,-0.0766,0.9
ACAGACAGGTGATGAAGGTAACTCGGGCTATCAT,-0.17,0.107,-0.351,-0.291,-0.168,0.0611,0.471,-0.0859,-0.0607,-0.242,0.382,0.0218,-0.282,-0.148,0.503,-0.0935,0.344,0.209,0.291,0.263
CCTAGCAGGCCAATCTGGGTCACTAAAGGCTTGA,0.156,0.884,-0.513,0.511,-0.766,2.87,1.97,1.83,-0.068,0.891,4,4.94,-0.0852,-0.774,0.49,0.325,-0.597,1.13,-0.281,1.23
GCAGACAGGTGAAACGAAGGTAACTCAGGGTGGC,0.0182,0.296,-0.444,0.0431,-1.08,0.924,0.836,0.16,-0.263,-0.133,0.963,0.555,0.0896,-0.484,-0.228,0.0362,-0.595,0.681,-0.536,0.818
CGTCCAAGGTCAAAGGTTAGTGAAGAGATGACGG,7.74,5.92,1.42,5.09,1.54,6.47,8.94,7.84,7.41,8.3,3.36,4.86,2.1,1.08,6,6.05,1.47,7.8,1.93,5.22
TCATATAGGTAAAAGGTGGAAGTCGGTGTGGTAA,0.924,0.974,0.29,1.22,0.619,3.71,6.89,7.1,6.28,7.79,5.75,3.56,0.901,0.975,2.35,0.586,0.623,1.18,1.17,0.885
GCTTTCGGGTCAAAGGTTATAGCATGAATAGAAT,7.21,5.74,0.496,5.58,0.746,6.76,11.3,9.26,8.67,10,3.82,5.81,1.23,1.1,1.81,5.89,0.475,8.07,1.08,4.59
TAGCCTAGGACATTGGGCCAGTATAGTACGCATC,-0.399,-0.701,-0.544,-0.775,-0.541,-0.477,0.608,-0.283,-0.241,-0.224,-0.0779,0.309,-0.136,-0.693,-0.568,-0.674,-0.291,-0.557,-0.0644,-0.123
CAGACTGGGGCAAGGTTACCATAACGCACAGCCA,0.535,1.05,-0.312,1.07,-0.19,2.41,3.76,4.25,1.96,3.63,4.18,4.53,1.14,0.637,0.947,0.474,-0.134,0.82,0.141,1.8
